Compound activity: PubChem BioAssay, several laboratories
Shown are actives, neighbours in structure and some others; about 1.8% of the full set was active somewhere.
APP transl inh: inhibitors of APP translation via 5'UTR reporter, primary screen, APP 5'UTR luciferase, SH-SY5Y cells; SH-SY5Y APP 5'UTR-luciferase reporter, luminescence; inhibition, % at 2 µM; 190,000 tested, 0.82% active; AID 1285, 2008;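 active = inhibition above a set limit, derived from the sample mean plus 3 SD, cut at about 45% in these data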
KLF5 inhibitor: KLF5 expression inhibitors, primary screen, DLD-1 cells, luminescence. DLD-1 KLF5 promoter-luciferase reporter. inhibition, % at 5 µM. 290,000 tested, 0.23% active;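 active = inhibition above a per-plate limit of that plate's mean compound inhibition plus 3 SD, cut at about 60% in these data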;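 note: higher means less KLF5 promoter-driven luciferase light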
Ba/F3 V617F tox: reduced viability of JAK2V617F-dependent Ba/F3 cells, primary screen, JAK2V617F inhibitor project, cell-based, Ba/F3 EpoR-JAK2V617F, luminescence; ATP luminescence; 220,000 tested, 1.1% active; inhibition, % at 5.6 µM;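 active = inhibition above the campaign mean plus 3 SD over all tested compounds, cut at about 24% in these data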;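 note: cytokine-independent growth of Ba/F3 cells driven by EpoR plus mutant JAK2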
IEC-6 cytotox: cytotoxicity in IEC-6 intestinal epithelial cells, primary screen, cytotoxicity control for KLF5 inhibitor project, cell-based, luminescence | 290,000 tested, 0.78% active | inhibition, % at 5 µM | AID 1825, 2009 | IEC-6 cytotoxicity, luminescence viability; in the data active = inhibition above about 22%
BaF3 tox: parental Ba/F3 cell viability inhibition, counter-screen for JAK2V617F inhibitor project, murine pro-B, CellTiter-Glo luminescence; CellTiter-Glo ATP luminescence; inhibition, % at 5.6 µM; 220,000 tested, 1.1% active; AID 1486, 2009;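 active = inhibition above a per-campaign cutoff, the mean inhibition of all tested compounds plus 3 SD, cut at about 27% in these data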
Large screens that a line does not name were inactive.

C/C(=N\NC(=O)C(c1ccccc1)c1ccccc1)c1ccccn1	APP transl inh 69
CCSc1nnc(NC(=O)c2ccc3c(c2)OCO3)s1	BaF3 tox 93
COc1ccccc1NC(=O)/C(C#N)=C/C=C/c1ccco1	APP transl inh 88
CCN(CC)S(=O)(=O)c1cccc(C(=O)N/N=C/c2cc(OC)c(O)c(OC)c2)c1	none
Cc1ccc(C)c(OCCNc2ncccc2[N+](=O)[O-])c1	none (no result: APP transl inh, Ba/F3 V617F tox, BaF3 tox)
CCOc1ccc(S(=O)(=O)NCc2ccncc2)cc1	Ba/F3 V617F tox 65.0, BaF3 tox 60.9
Cc1ccc(-c2nc(NCCCO)c3ccccc3n2)cc1	none (no result: APP transl inh, Ba/F3 V617F tox, BaF3 tox)
CC1CCCCC1NS(=O)(=O)c1ccc(S(=O)(=O)NCc2ccncc2)cc1 (stereo not drawn)	Ba/F3 V617F tox 41.7, BaF3 tox 46.8
Nc1nn(-c2ccccc2)c(N)c1N=Nc1ccc2c(c1)OCO2	Ba/F3 V617F tox 78, IEC-6 cytotox 58, BaF3 tox 64
CC1(C)N=C(N)NC(Nc2ccccc2)=N1	Ba/F3 V617F tox 94, BaF3 tox 98
O=C(NCc1cccnc1)NC1(C(F)(F)F)Oc2ccc(Cl)cc2O1 (stereo not drawn)	Ba/F3 V617F tox 52, BaF3 tox 39
CCOc1ccccc1-n1c(COc2ccccc2)nnc1SCC(N)=O	APP transl inh 52
CN1CCN(S(=O)(=O)c2cccs2)CC1	none
CCOC(=O)c1c(NC(C)=O)sc2c(O)cccc12	APP transl inh 55
COc1ccc2nc(SCC(=O)NC3CCCCC3)[nH]c2c1	none (no result: APP transl inh, Ba/F3 V617F tox, BaF3 tox)
CCOc1cccc(-c2c(C(=O)N/N=C(\C)c3ccncc3)nnn2-c2nonc2N)c1	none (no result: APP transl inh, Ba/F3 V617F tox, BaF3 tox)
Cc1ccc(S(=O)(=O)N2CCN(Cc3ccccc3)CC2)c(C)c1N(C)S(=O)(=O)c1ccccc1	none
Cn1c(-c2ccccc2)c(C(=O)CCl)c2ccccc21	none
COCCNC(=O)NC1(C(F)(F)F)Oc2ccc(Cl)cc2O1 (stereo not drawn)	Ba/F3 V617F tox 46, BaF3 tox 39
Cc1cc2nc(/N=C(\N)NC(=O)C(C)C)nc(C)c2cc1C	BaF3 tox 30 (no result: APP transl inh)
C=CCn1c(SCC(=O)c2[nH]c(C)c(C(=O)OCC)c2C)nc2scc(-c3ccccc3)c2c1=O	none
CC/C(=N\NC(=O)c1ccc2c(c1)OCO2)C12CC3CC(CC(C3)C1)C2	none
Cc1cc[n+](C(C)C(=O)c2ccc(-c3ccccc3)cc2)cc1 (stereo not drawn)	Ba/F3 V617F tox 81, BaF3 tox 66
Cc1ccccc1NC1=NC(C)(C)N=C(N)N1	none
COc1ccc2c(c1)sc(=N)n2C	Ba/F3 V617F tox 58.2, BaF3 tox 68.9
Cc1cccc(/C=N/NC(=O)c2cc(C3CC3)nc3ccccc23)n1	none (no result: APP transl inh, Ba/F3 V617F tox, BaF3 tox)
C=CCn1c(SCC(=O)c2[nH]c(C)c(C(=O)OCC)c2C)nc2scc(-c3ccc(OC)cc3)c2c1=O	APP transl inh 59.8
CS(=O)(=O)N(CC(=O)Nc1ccc(S(=O)(=O)N2CCCC2)cc1)c1ccccc1F	none
CC(C)NC(=O)CN1C(=O)c2cccc3cccc1c23	none (no result: APP transl inh, Ba/F3 V617F tox, BaF3 tox)
O=C(Nc1cccs1)Nc1c(F)c(F)cc(F)c1F	Ba/F3 V617F tox 30, BaF3 tox 43
COc1cccc(COc2ccc3c(C)cc(=O)oc3c2)c1	none (no result: APP transl inh, Ba/F3 V617F tox, BaF3 tox)
COCCn1c(-c2ccc(OC)cc2)c(-c2ccc(OC)cc2)oc1=O	none (no result: APP transl inh, Ba/F3 V617F tox, BaF3 tox)
COc1ccccc1C(=O)NCC(=O)N/N=C/c1ccc([N+](=O)[O-])cc1	BaF3 tox 48
CC1CCN(S(=O)(=O)N2CCN(C(=O)c3ccc4c(c3)OCO4)CC2)CC1	none (no result: APP transl inh, Ba/F3 V617F tox, BaF3 tox)
CC(C)c1nnc(NC(=O)c2cccnc2)s1	none
CCCOc1ccccc1C1C(C(=O)OC)=CN(C(C)C)C=C1C(=O)OC	none
O=C(Cc1ccc(Cl)cc1)NCCc1c[nH]c2ccccc12	none (no result: APP transl inh, Ba/F3 V617F tox, BaF3 tox)
Cc1ccccc1NC(=S)N/N=C/c1ccc(O)cc1O	none (no result: APP transl inh)
Cc1ccc(N2CC(C(=O)Nc3ccc(C)c(S(=O)(=O)N(C)C)c3)CC2=O)cc1 (stereo not drawn)	none
CCCOc1cccc(-c2cc(C(=O)NNC(=S)NCC)c3ccccc3n2)c1	APP transl inh 53
CCn1c(SCC(=O)Nc2ccccc2Br)nnc1-c1cnccn1	none (no result: APP transl inh, Ba/F3 V617F tox, BaF3 tox)
Cn1cnnc1Sc1nc([N+](=O)[O-])nn1C	none
O=C(NCc1ccccc1)c1ccc(S(=O)(=O)N2CCCC2)cc1	APP transl inh 51
CCN(CC)c1ccc(/C=N/NC(=O)c2cccc(S(=O)(=O)N3CCOCC3)c2)c(O)c1	APP transl inh 60.3
COc1ccc(N2CCN(C3CCCN(S(=O)(=O)c4ccc(C)cc4C)C3)CC2)cc1 (stereo not drawn)	none (no result: APP transl inh, Ba/F3 V617F tox, BaF3 tox)
Clc1ccccc1-c1ccc(/C=N/Nc2nncc(-c3ccccc3)n2)o1	none
CCNC(=S)NNC(=O)c1cc(-c2cccc(OC)c2)nc2ccccc12	none
CN(CC(=O)Nc1ccc(Cl)cc1)C(=O)Cc1c(F)cccc1Cl	none (no result: APP transl inh, Ba/F3 V617F tox, BaF3 tox)
Cc1c(C(=O)N/N=C/C(C)C)[nH]c2c([N+](=O)[O-])cccc12	APP transl inh 92
CC(C(=O)c1ccc(-c2ccccc2)cc1)[n+]1ccccc1 (stereo not drawn)	Ba/F3 V617F tox 47, BaF3 tox 64
CCOc1cc(C2C3=C(CCCC3=O)N(C)C3=C2C(=O)CCC3)cc(Cl)c1O	Ba/F3 V617F tox 58, BaF3 tox 58
C#CC[N+]1(CC#Cc2ccccc2)CCCC1	Ba/F3 V617F tox 40, BaF3 tox 45
CC(=O)c1ccc(N2CCN(C(=O)C3CCN(S(=O)(=O)c4cccs4)CC3)CC2)cc1	none (no result: APP transl inh, Ba/F3 V617F tox, BaF3 tox)
C/C(=N\NC(=O)c1[nH]c2c([N+](=O)[O-])cc(C)cc2c1-c1ccccc1)c1cccnc1	none
Cc1nc2c(-c3ccc(Cl)cc3)c(C)[nH]n2c(=O)c1Cc1ccccc1	Ba/F3 V617F tox 31.5, BaF3 tox 41.4
CC(C)CNS(=O)(=O)c1ccc(CCC(=O)NCc2ccncc2)cc1	BaF3 tox 89.8
CCC(=O)Nc1ccc(C(=O)Cn2ncc(Cl)c(Cl)c2=O)cc1	Ba/F3 V617F tox 78, BaF3 tox 45 (no result: APP transl inh)
O=C(Nc1cccc(Cl)c1)Nc1ccnc(-c2cccnc2)n1	APP transl inh 56.5
CCCCC(=O)N/N=C/c1ccc(Sc2cccc3cccnc23)o1	none
Cc1cc(Sc2nnc(N)s2)c2ccccc2n1	Ba/F3 V617F tox 96.1, BaF3 tox 76.8 (no result: APP transl inh)
CCN(CC)CCN1C(=O)c2cccc3cc(N)cc(c23)C1=O	Ba/F3 V617F tox 82, BaF3 tox 70 (no result: APP transl inh)
